The supplement of paper PMC8728848
Only a selection was taken, and the strongest signals are over-represented in it overall.

Assays:
Assay in all cases: glycan array binding signal (z-score within array); higher = stronger binding
Conditions in all cases: glycan notation: IUPAC condensed, linker removed
[1] = target: Fuc(a1-2)Gal(b1-4)GlcNAc(b1-3)[Fuc(a1-3)[Gal(b1-4)]GlcNAc(b1-6)]Gal(b1-4)Glc
Outline: (§1)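 The binding signal is a Z-score computed within each array. Data were drawn from 3228 arrays in the Consortium for Functional Glycomics database, restricted to those with a known protein sequence. Scores were averaged over arrays of the same protein sequence at different concentrations or buffers, and over linkers, and negative values can be taken as non-binding.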

[2] = target: Fuc(a1-2)Gal(b1-4)[Fuc(a1-3)]GlcNAc(b1-2)[Fuc(a1-2)Gal(b1-4)[Fuc(a1-3)]GlcNAc(b1-4)]Man(a1-3)[Fuc(a1-2)Gal(b1-4)[Fuc(a1-3)]GlcNAc(b1-2)Man(a1-6)]Man(b1-4)GlcNAc(b1-4)GlcNAc
Outline: as §1

[3] = target: Fuc(a1-2)[Gal(a1-3)]Gal(b1-4)GlcNAc(b1-3)[Fuc(a1-2)[Gal(a1-3)]Gal(b1-4)GlcNAc(b1-6)]GalNAc
Outline: as §1

[4] = target: Fuc(a1-2)[Gal(a1-3)]Gal(b1-4)[Fuc(a1-3)]GlcNAc(b1-3)GalNAc
Outline: as §1

[5] = target: Fuc(a1-2)[GalNAc(a1-3)]Gal(b1-3)GlcNAc(b1-6)GalNAc
Outline: as §1

[6] = target: Fuc(a1-2)[GalNAc(a1-3)]Gal(b1-4)[Fuc(a1-3)]GlcNAc(b1-3)GalNAc
Outline: as §1

[7] = target: Fuc(a1-3)[Gal(b1-4)]GlcNAc(b1-2)Man(a1-3)[Fuc(a1-3)[Gal(b1-4)]GlcNAc(b1-2)Man(a1-6)]Man(b1-4)GlcNAc(b1-4)[Fuc(a1-6)]GlcNAc
Outline: as §1

[8] = target: Fuc(a1-3)[Gal(b1-4)]GlcNAc(b1-3)Gal(b1-4)[Fuc(a1-3)]GlcNAc
Outline: as §1

[9] = target: Fuc(a1-3)[Gal(b1-4)]GlcNAc(b1-6)[Gal(b1-3)GlcNAc(b1-3)]Gal(b1-4)Glc
Outline: as §1

[10] = target: Fuc(a1-3)[Gal3S(b1-4)]GlcNAc6S
Outline: as §1

[11] = target: Fuc(a1-3)[GalNAc(b1-4)]GlcNAc6S
Outline: as §1

[12] = target: Gal(a1-3)Gal(b1-3)GlcNAc(b1-2)Man(a1-3)[Gal(a1-3)Gal(b1-3)GlcNAc(b1-2)Man(a1-6)]Man(b1-4)GlcNAc(b1-4)GlcNAc
Outline: as §1

[13] = target: Gal(a1-3)Gal(b1-3)[Fuc(a1-4)]GlcNAc(b1-2)Man(a1-3)[Gal(a1-3)Gal(b1-3)[Fuc(a1-4)]GlcNAc(b1-2)Man(a1-6)]Man(b1-4)GlcNAc(b1-4)GlcNAc
Outline: as §1

Gal(a1-3)Gal(b1-4)GlcNAc = target: Gal(a1-3)Gal(b1-4)GlcNAc
Outline: as §1

[14] = target: Gal(a1-4)Gal(b1-4)GlcNAc(b1-2)Man(a1-3)[Gal(a1-4)Gal(b1-4)GlcNAc(b1-2)Man(a1-6)]Man(b1-4)GlcNAc(b1-4)GlcNAc
Outline: as §1

Gal(b1-3)Gal(b1-4)GlcNAc = target: Gal(b1-3)Gal(b1-4)GlcNAc
Outline: as §1

Gal(b1-3)GalNAc = target: Gal(b1-3)GalNAc
Outline: as §1

[15] = target: Gal(b1-3)GlcNAc(b1-3)Gal(b1-4)Glc
Outline: as §1

[16] = target: Gal(b1-3)GlcNAc(b1-3)Gal(b1-4)GlcNAc
Outline: as §1

[17] = target: Gal(b1-3)[Fuc(a1-4)]GlcNAc(b1-2)Man
Outline: as §1

[18] = target: Gal(b1-3)[Fuc(a1-4)]GlcNAc(b1-3)Gal(b1-3)[Fuc(a1-4)]GlcNAc
Outline: as §1

[19] = target: Gal(b1-3)[Fuc(a1-4)]GlcNAc(b1-6)GalNAc
Outline: as §1

[20] = target: Gal(b1-4)GlcNAc(b1-2)[Gal(b1-4)GlcNAc(b1-4)]Man(a1-3)[Gal(b1-4)GlcNAc(b1-2)Man(a1-6)]Man(b1-4)GlcNAc(b1-4)GlcNAc
Outline: as §1

[21] = target: Gal(b1-4)GlcNAc(b1-2)[Gal(b1-4)GlcNAc(b1-6)]Man(a1-6)[GlcNAc(b1-4)][Gal(b1-4)GlcNAc(b1-2)Man(a1-3)]Man(b1-4)GlcNAc(b1-4)GlcNAc
Outline: as §1

[22] = target: Gal(b1-4)GlcNAc(b1-3)Gal(b1-4)Glc
Outline: as §1

[23] = target: Gal(b1-4)GlcNAc(b1-6)[Gal(b1-3)]GalNAc
Outline: as §1

Gal3S(b1-3)GlcNAc = target: Gal3S(b1-3)GlcNAc
Outline: as §1

Gal6S(b1-4)GlcNAc6S = target: Gal6S(b1-4)GlcNAc6S
Outline: as §1

[24] = target: GalNAc(b1-4)GlcNAc(b1-2)Man(a1-3)[GalNAc(b1-4)GlcNAc(b1-2)Man(a1-6)]Man(b1-4)GlcNAc(b1-4)GlcNAc
Outline: as §1

GlcA(b1-3)Gal = target: GlcA(b1-3)Gal
Outline: as §1

[25] = target: GlcNAc(a1-3)Gal(b1-4)GlcNAc
Outline: as §1

[26] = target: GlcNAc(b1-3)Gal(b1-4)GlcNAc(b1-3)Gal(b1-4)GlcNAc(b1-2)Man(a1-3)[GlcNAc(b1-3)Gal(b1-4)GlcNAc(b1-3)Gal(b1-4)GlcNAc(b1-2)Man(a1-6)]Man(b1-4)GlcNAc(b1-4)GlcNAc
Outline: as §1

[27] = target: GlcNAc(b1-3)Gal(b1-4)GlcNAc(b1-3)Gal(b1-4)GlcNAc(b1-3)Gal(b1-4)GlcNAc(b1-3)Gal(b1-4)GlcNAc(b1-2)Man(a1-3)[GlcNAc(b1-3)Gal(b1-4)GlcNAc(b1-3)Gal(b1-4)GlcNAc(b1-3)Gal(b1-4)GlcNAc(b1-3)Gal(b1-4)GlcNAc(b1-2)Man(a1-6)]Man(b1-4)GlcNAc(b1-4)GlcNAc
Outline: as §1

[28] = target: GlcNAc(b1-3)Gal(b1-4)GlcNAc(b1-3)GalNAc
Outline: as §1

[29] = target: GlcNAc(b1-6)Gal(b1-4)GlcNAc
Outline: as §1

Man(a1-3)[Man(a1-6)]Man = target: Man(a1-3)[Man(a1-6)]Man
Outline: as §1

[30] = target: Neu5Ac(a2-3)Gal(b1-3)GlcNAc(b1-2)Man
Outline: as §1

[31] = target: Neu5Ac(a2-3)Gal(b1-3)[Fuc(a1-4)]GlcNAc(b1-3)Gal(b1-4)[Fuc(a1-3)]GlcNAc
Outline: as §1

[32] = target: Neu5Ac(a2-3)Gal(b1-4)GlcNAc(b1-2)[Neu5Ac(a2-3)Gal(b1-4)GlcNAc(b1-4)]Man(a1-3)[GlcNAc(b1-4)][Neu5Ac(a2-3)Gal(b1-4)GlcNAc(b1-2)[Neu5Ac(a2-3)Gal(b1-4)GlcNAc(b1-6)]Man(a1-6)]Man(b1-4)GlcNAc(b1-4)GlcNAc
Outline: as §1

[33] = target: Neu5Ac(a2-3)Gal(b1-4)GlcNAc(b1-2)[Neu5Ac(a2-3)Gal(b1-4)GlcNAc(b1-4)]Man(a1-3)[GlcNAc(b1-4)][Neu5Ac(a2-3)Gal(b1-4)GlcNAc(b1-4)Man(a1-6)]Man(b1-4)GlcNAc(b1-4)GlcNAc
Outline: as §1

[34] = target: Neu5Ac(a2-6)Gal(b1-4)GlcNAc(b1-2)Man(a1-6)Man(b1-4)GlcNAc(b1-4)GlcNAc
Outline: as §1

[35] = target: Neu5Ac(a2-6)Gal(b1-4)GlcNAc(b1-2)Man(a1-6)[Gal(b1-4)GlcNAc(b1-2)Man(a1-3)]Man(b1-4)GlcNAc(b1-4)GlcNAc
Outline: as §1

[36] = target: Neu5Ac(a2-6)Gal(b1-4)GlcNAc(b1-3)GalNAc
Outline: as §1

[37] = target: Neu5Ac(a2-8)Neu5Ac(a2-3)[GalNAc(b1-4)]Gal(b1-4)Glc
Outline: as §1

[38] = target: Neu5Ac9Ac(a2-3)Gal(b1-3)GlcNAc
Outline: as §1

[39] = target: Neu5Gc(a2-3)Gal(b1-3)[Fuc(a1-4)]GlcNAc
Outline: as §1

[40] = target: Neu5Gc(a2-3)Gal(b1-4)[Fuc(a1-3)]GlcNAc
Outline: as §1

B1: B936 (Bifidobacterium sp) (protein)
chain: MKNWKKAIALVASAAALVSVAACGPSNAGGSSDSGKKTVGFVAVGPEGGFRTANEKDIQKAFEDAGFDLTYSPTQNNDQQKQIQAFNKFVNDEVDAIILSSTEDSGWDDSLKKAAEAEIPVFTVDRNVDVKDAEAKKAIVAHIGPSNVWCGEQAAEFVNKNFPDGANGFILEGPAGLSVVKDRGTGWGNKVASNVKVLESQSANWSTDEAKTVTAGLLDKYKSDNPQFIFAQNDEMGLGAAQAVDAAGLKGKVKIITIDGTKNALQALVDGDLSYVIEYNPIFGKETAQAVKDYLDGKTVEKDIEIESKTFDAASAKEALDNNTRAY
- glycan array binding signal (z-score) [1]: -0.124
- glycan array binding signal (z-score) [2]: 0.564
- glycan array binding signal (z-score) [3]: -0.277
- glycan array binding signal (z-score) [4]: -0.217
- glycan array binding signal (z-score) [5]: 0.424
- glycan array binding signal (z-score) [6]: -0.006
- glycan array binding signal (z-score) [7]: 0.198
- glycan array binding signal (z-score) [8]: -0.555
- glycan array binding signal (z-score) [9]: -0.786
- glycan array binding signal (z-score) [10]: 0.399
- glycan array binding signal (z-score) [11]: -0.367
- glycan array binding signal (z-score) [12]: 2.85
- glycan array binding signal (z-score) [13]: 2.05
- glycan array binding signal (z-score) (Gal(a1-3)Gal(b1-4)GlcNAc): -0.375
- glycan array binding signal (z-score) [14]: 2.19
- glycan array binding signal (z-score) (Gal(b1-3)Gal(b1-4)GlcNAc): 11.1
- glycan array binding signal (z-score) (Gal(b1-3)GalNAc): 4.57
- glycan array binding signal (z-score) [15]: 1.71
- glycan array binding signal (z-score) [16]: 4.33
- glycan array binding signal (z-score) [17]: 1.8
- glycan array binding signal (z-score) [18]: -0.183
- glycan array binding signal (z-score) [19]: 1.04
- glycan array binding signal (z-score) [20]: -0.689
- glycan array binding signal (z-score) [21]: -0.558
- glycan array binding signal (z-score) [22]: 3.24
- glycan array binding signal (z-score) [23]: 0.173
- glycan array binding signal (z-score) (Gal3S(b1-3)GlcNAc): 0.121
- glycan array binding signal (z-score) (Gal6S(b1-4)GlcNAc6S): 0.127
- glycan array binding signal (z-score) [24]: 3.25
- glycan array binding signal (z-score) (GlcA(b1-3)Gal): -0.516
- glycan array binding signal (z-score) [25]: 0.799
- glycan array binding signal (z-score) [26]: 0.824
- glycan array binding signal (z-score) [27]: -0.371
- glycan array binding signal (z-score) [28]: -0.806
- glycan array binding signal (z-score) [29]: -0.106
- glycan array binding signal (z-score) (Man(a1-3)[Man(a1-6)]Man): -0.318
- glycan array binding signal (z-score) [30]: 0.307
- glycan array binding signal (z-score) [31]: 0.193
- glycan array binding signal (z-score) [32]: -0.471
- glycan array binding signal (z-score) [33]: 0.275
- glycan array binding signal (z-score) [34]: 0.197
- glycan array binding signal (z-score) [35]: -0.37
- glycan array binding signal (z-score) [36]: 2.06
- glycan array binding signal (z-score) [37]: -0.488
- glycan array binding signal (z-score) [38]: -0.521
- glycan array binding signal (z-score) [39]: 0.081
- glycan array binding signal (z-score) [40]: -0.593
